The entries come from a sample that favours the strongest signals as a whole.
How the values were obtained:
Assay in all cases: glycan array binding signal (z-score within array); higher = stronger binding
Details in all cases: glycan notation: IUPAC condensed, linker removed
[1] = molecular target: Fuc(a1-2)Gal(b1-3)[Fuc(a1-4)]GlcNAc(b1-2)Man(a1-3)[Fuc(a1-2)Gal(b1-3)[Fuc(a1-4)]GlcNAc(b1-2)Man(a1-6)]Man(b1-4)GlcNAc(b1-4)[Fuc(a1-6)]GlcNAc(b1-4)[Fuc(a1-6)]GlcNAc
Procedure, shortened: (§1)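 Negative Z-scores can be read as non-binding. The Z-score is calculated within each array and then averaged across arrays of one protein sequence at different concentrations or buffers and across linkers. Arrays, 3228 in all, were curated from the Consortium for Functional Glycomics database and kept only where the protein sequence was available.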

[2] = molecular target: Fuc(a1-2)Gal(b1-4)GlcNAc(b1-2)Man
Procedure, shortened: as §1

[3] = molecular target: Fuc(a1-2)Gal(b1-4)GlcNAc(b1-2)[Fuc(a1-2)Gal(b1-4)GlcNAc(b1-4)]Man(a1-3)[Fuc(a1-2)Gal(b1-4)GlcNAc(b1-2)Man(a1-6)]Man(b1-4)GlcNAc(b1-4)GlcNAc
Procedure, shortened: as §1

[4] = molecular target: Fuc(a1-2)Gal(b1-4)[Fuc(a1-3)]GlcNAc
Procedure, shortened: as §1

[5] = molecular target: Fuc(a1-2)Gal(b1-4)[Fuc(a1-3)]GlcNAc(b1-3)Gal(b1-4)[Fuc(a1-3)]GlcNAc(b1-3)Gal(b1-4)[Fuc(a1-3)]GlcNAc
Procedure, shortened: as §1

[6] = molecular target: Fuc(a1-2)[Gal(a1-3)]Gal(b1-4)GlcNAc(b1-2)Man
Procedure, shortened: as §1

[7] = molecular target: Fuc(a1-2)[GalNAc(a1-3)]Gal(b1-4)GlcNAc(b1-6)GalNAc
Procedure, shortened: as §1

[8] = molecular target: Fuc(a1-3)[Gal(b1-4)]Glc6S
Procedure, shortened: as §1

[9] = molecular target: Fuc(a1-3)[Gal(b1-4)]GlcNAc(b1-6)[Gal(b1-3)GlcNAc(b1-3)]Gal(b1-4)Glc
Procedure, shortened: as §1

Gal(a1-3)Gal(b1-3)GlcNAc = molecular target: Gal(a1-3)Gal(b1-3)GlcNAc
Procedure, shortened: as §1

Gal(a1-3)GalNAc = molecular target: Gal(a1-3)GalNAc
Procedure, shortened: as §1

[10] = molecular target: Gal(b1-3)GlcNAc(a1-3)Gal(b1-4)GlcNAc
Procedure, shortened: as §1

[11] = molecular target: Gal(b1-3)GlcNAc(b1-3)Gal(b1-4)GlcNAc(b1-2)[Gal(b1-3)GlcNAc(b1-3)Gal(b1-4)GlcNAc(b1-6)]Man(a1-6)[Gal(b1-3)GlcNAc(b1-3)Gal(b1-4)GlcNAc(b1-2)Man(a1-3)]Man(b1-4)GlcNAc(b1-4)[Fuc(a1-6)]GlcNAc
Procedure, shortened: as §1

Gal(b1-4)Glc = molecular target: Gal(b1-4)Glc
Procedure, shortened: as §1

[12] = molecular target: Gal(b1-4)GlcNAc(a1-6)Gal(b1-4)GlcNAc
Procedure, shortened: as §1

Gal(b1-4)GlcNAc(b1-2)Man = molecular target: Gal(b1-4)GlcNAc(b1-2)Man
Procedure, shortened: as §1

[13] = molecular target: Gal(b1-4)GlcNAc(b1-2)[Gal(b1-4)GlcNAc(b1-4)]Man(a1-3)[Gal(b1-4)GlcNAc(b1-2)[Gal(b1-4)GlcNAc(b1-6)]Man(a1-6)]Man(b1-4)GlcNAc(b1-4)GlcNAc
Procedure, shortened: as §1

[14] = molecular target: Gal(b1-4)GlcNAc(b1-3)Gal(b1-4)GlcNAc(b1-2)Man(a1-3)[Gal(b1-4)GlcNAc(b1-3)Gal(b1-4)GlcNAc(b1-2)Man(a1-6)]Man(b1-4)GlcNAc(b1-4)GlcNAc
Procedure, shortened: as §1

[15] = molecular target: Gal(b1-4)GlcNAc(b1-3)Gal(b1-4)GlcNAc(b1-2)Man(a1-3)[Gal(b1-4)GlcNAc(b1-3)Gal(b1-4)GlcNAc(b1-2)Man(a1-6)]Man(b1-4)GlcNAc(b1-4)[Fuc(a1-6)]GlcNAc
Procedure, shortened: as §1

[16] = molecular target: Gal(b1-4)GlcNAc(b1-3)Gal(b1-4)GlcNAc(b1-3)Gal(b1-4)GlcNAc(b1-3)Gal(b1-4)GlcNAc(b1-2)Man(a1-3)[Gal(b1-4)GlcNAc(b1-3)Gal(b1-4)GlcNAc(b1-3)Gal(b1-4)GlcNAc(b1-3)Gal(b1-4)GlcNAc(b1-2)Man(a1-6)]Man(b1-4)GlcNAc(b1-4)[Fuc(a1-6)]GlcNAc
Procedure, shortened: as §1

[17] = molecular target: Gal(b1-4)GlcNAc(b1-3)Gal(b1-4)GlcNAc(b1-3)Gal(b1-4)GlcNAc(b1-3)Gal(b1-4)GlcNAc(b1-3)Gal(b1-4)GlcNAc(b1-2)Man(a1-3)[Gal(b1-4)GlcNAc(b1-3)Gal(b1-4)GlcNAc(b1-3)Gal(b1-4)GlcNAc(b1-3)Gal(b1-4)GlcNAc(b1-3)Gal(b1-4)GlcNAc(b1-2)Man(a1-6)]Man(b1-4)GlcNAc(b1-4)GlcNAc
Procedure, shortened: as §1

[18] = molecular target: Gal(b1-4)GlcNAc(b1-3)Gal(b1-4)GlcNAc(b1-3)Gal(b1-4)GlcNAc(b1-3)Gal(b1-4)GlcNAc(b1-3)Gal(b1-4)GlcNAc(b1-2)[Gal(b1-4)GlcNAc(b1-3)Gal(b1-4)GlcNAc(b1-3)Gal(b1-4)GlcNAc(b1-3)Gal(b1-4)GlcNAc(b1-3)Gal(b1-4)GlcNAc(b1-6)]Man(a1-6)[Gal(b1-4)GlcNAc(b1-3)Gal(b1-4)GlcNAc(b1-3)Gal(b1-4)GlcNAc(b1-3)Gal(b1-4)GlcNAc(b1-3)Gal(b1-4)GlcNAc(b1-2)Man(a1-3)]Man(b1-4)GlcNAc(b1-4)[Fuc(a1-6)]GlcNAc
Procedure, shortened: as §1

[19] = molecular target: Gal(b1-4)GlcNAc(b1-3)Gal(b1-4)GlcNAc(b1-3)Gal(b1-4)GlcNAc(b1-3)Gal(b1-4)GlcNAc(b1-3)Gal(b1-4)GlcNAc(b1-3)Gal(b1-4)GlcNAc(b1-2)Man(a1-3)[Gal(b1-4)GlcNAc(b1-3)Gal(b1-4)GlcNAc(b1-3)Gal(b1-4)GlcNAc(b1-3)Gal(b1-4)GlcNAc(b1-3)Gal(b1-4)GlcNAc(b1-3)Gal(b1-4)GlcNAc(b1-2)Man(a1-6)]Man(b1-4)GlcNAc(b1-4)GlcNAc
Procedure, shortened: as §1

Gal3S(b1-4)Glc = molecular target: Gal3S(b1-4)Glc
Procedure, shortened: as §1

GalNAc3S(b1-4)GlcNAc = molecular target: GalNAc3S(b1-4)GlcNAc
Procedure, shortened: as §1

[20] = molecular target: GalNAc3S(b1-4)[Fuc(a1-3)]GlcNAc
Procedure, shortened: as §1

GalNAc4S6S(b1-4)GlcNAc = molecular target: GalNAc4S6S(b1-4)GlcNAc
Procedure, shortened: as §1

B1: GS13599A-bth-520-23-520 (Bacteroides thetaiotaomicron) (protein)
chain: SEDTMDRINKDHDHTTSVASRFILADVITSTAFSNASGDINTYASSYIEYEVGVDNQLYYAEVRENEPSSSSTFNNSWNGIYSSLKNARIIIDQCGEGGRDHGNDVTRGMAEVMAAYNCALIADFFGDAPCSQAALVDEKGSPVYMTPKMDTQQEIYTQIISYLDDAIANLQKEDLADVTEQDFLYAGDADKWLKFAYGLKARYTMRLINRSSNKSADYEKVLDYVSKSFTSADDQAAFDIYDSNNINPFYGFYNSRAGFGASTSLGTKLLAYNDPRANRAFFTPIVDKKRSQVAANDPSLVPAPNGSPDQSTSKYGISAFVYAKTAPTLLMSYHELMFLKAEALCRLNRDAEDALKEAVVAGLLNAENSISIAIKELGSGLNTNSSEVITETSAGKYFDDVVKAKYAANPLQETMIQKYLAMWGASGEATETYNDFRRMKGLNENFITLTNPNNSSKFPLRYPYGNSDTAANPEVKAAYGNGDYVYSEPVWWAGGSR
B1 was tested, and the “glycan array binding signal (z-score)” value [1] was 0.741, the “glycan array binding signal (z-score)” value [2] was -0.841 and the “glycan array binding signal (z-score)” value [3] was 2.4. For the same binder, the “glycan array binding signal (z-score)” value [4] was 0.206, the “glycan array binding signal (z-score)” value [5] was -0.474 and the “glycan array binding signal (z-score)” value [6] was -0.234. For the same binder, the “glycan array binding signal (z-score)” value [7] was -1.38, the “glycan array binding signal (z-score)” value [8] was 0.474 and the “glycan array binding signal (z-score)” value [9] was -0.479. For the same binder, the “glycan array binding signal (z-score)” value (Gal(a1-3)Gal(b1-3)GlcNAc) was -0.349, the “glycan array binding signal (z-score)” value (Gal(a1-3)GalNAc) was -1.08 and the “glycan array binding signal (z-score)” value [10] was 0.206. The “glycan array binding signal (z-score)” value [11] was 2.93, the “glycan array binding signal (z-score)” value (Gal(b1-4)Glc) was -0.435 and the “glycan array binding signal (z-score)” value [12] was -1.2. For the same binder, the “glycan array binding signal (z-score)” value (Gal(b1-4)GlcNAc(b1-2)Man) was 2.44, the “glycan array binding signal (z-score)” value [13] was -0.453 and the “glycan array binding signal (z-score)” value [14] was 3.32. The “glycan array binding signal (z-score)” value [15] was 1.38, the “glycan array binding signal (z-score)” value [16] was 2.46 and the “glycan array binding signal (z-score)” value [17] was 3.9. The “glycan array binding signal (z-score)” value [18] was 7.02, the “glycan array binding signal (z-score)” value [19] was 0.294 and the “glycan array binding signal (z-score)” value (Gal3S(b1-4)Glc) was 3.17. For the same binder, the “glycan array binding signal (z-score)” value (GalNAc3S(b1-4)GlcNAc) was 0.897, the “glycan array binding signal (z-score)” value [20] was 2.41 and the “glycan array binding signal (z-score)” value (GalNAc4S6S(b1-4)GlcNAc) was -1.28.

From the supplement of paper PMC8728848
